Counter-ions that a name gives are not always drawn.
tested on: Saccharomyces cerevisiae; assay: fraction of cells in G1 phase (DNA content, flow cytometry); higher = more cells with unreplicated DNA (G1 delay); details: temperature: 30 C; YPD; JTY2953 pdr5 snq2 (sensitized); drug added to: cultures diluted from stationary phase; 6-7 h
Summary of the method: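 S. cerevisiae grown in YPD at 30°C was exposed to library drugs. In one setup, overnight sensitized JTY2953 cultures were diluted 1∶200, given a final 20 µg/ml and fixed after 6–7 h, while other runs dosed dividing JTY2953 with fixation 6 h later or BY4741 with fixation 4.33 h later. Cells were ethanol-fixed, stained with SYTOX Green and analysed by flow cytometry at 10,000 events. The G1 fraction is the area of the Dean-Jett-Fox G1 peak divided by the summed G1 and G2/M areas.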

| SMILES | fraction of cells in G1 phase |
| --- | --- |
| C=C(c1ccc(C(=O)O)cc1)c1cc2c(cc1C)C(C)(C)CCC2(C)C [Bexarotene] (57.3905 µM) | 0.546 |
| COc1ccc(CN(CCN(C)C)c2ccccn2)cc1 [Mepyramine maleate] (70.079 µM) | 0.495 |
| CCCCCN(CCCCC)C(=O)C(CCC(=O)O)NC(=O)c1ccc(Cl)c(Cl)c1 (centres undefined) [Lorglumide] (43.5334 µM) | 0.482 |
| Cc1[nH]c(=O)c(C#N)cc1-c1ccncc1 [Milrinone] (94.6857 µM) | 0.482 |
| COC(=O)CCc1ccc(OCC(O)CNC(C)C)cc1 (centres undefined) [Esmolol] (67.7089 µM) | 0.459 |
| C#Cc1cccc(Nc2ncnc3cc(OCCOC)c(OCCOC)cc23)c1 [Erlotinib] (50.8329 µM) | 0.527 |
| OCCOCCN1CCN(C2=Nc3ccccc3Sc3ccccc32)CC1 [Quetiapine fumarate] (22.6473 µM) | 0.499 |
| O=C(O)c1cn(-c2ccc(F)cc2)c2cc(N3CCNCC3)c(F)cc2c1=O [Sarafloxacin HCl] (51.8977 µM) | 0.444 |
| CC(=O)OCC(=O)[C@@]1(O)CC[C@H]2[C@@H]3CCC4=CC(=O)CC[C@]4(C)[C@H]3[C@@H](O)C[C@@]21C [Hydrocortisone 21-acetate] (49.4428 µM) | 0.494 |
| COc1ccc(/C=C/C(=O)Nc2ccccc2C(=O)O)cc1OC [Tranilast] (61.0986 µM) | 0.546 |
| CN(C)c1nc(N(C)C)nc(N(C)C)n1 [Altretamine] (95.1095 µM) | 0.49 |
| CNC1(C)C2CCC(C2)C1(C)C (centres undefined) [Mecamylamine HCl] (119.548 µM) | 0.486 |
| CC[C@@H]1C(=O)OC[C@@H]1Cc1cncn1C [Pilocarpine HCl] (96.0327 µM) | 0.526 |
| C=CCc1ccccc1OCC(O)CNC(C)C (centres undefined) [Alprenolol HCl] (80.2066 µM) | 0.52 |
| Cc1c(-c2cnccn2)ssc1=S [Oltipraz] (88.3617 µM) | 0.503 |
| CS(=O)(=O)c1ccc(C2=C(c3ccccc3)C(=O)OC2)cc1 [Rofecoxib] (63.6208 µM) | 0.536 |
| CC(C)(O)c1ccccc1CC[C@@H](SCC1(CC(=O)O)CC1)c1cccc(/C=C/c2ccc3ccc(Cl)cc3n2)c1 [Montelukast] (34.1181 µM) | 0.532 |
| CC1=C(CC(=O)O)c2cc(F)ccc2/C1=C\c1ccc([S+](C)[O-])cc1 (centres undefined) [Sulindac] (56.1137 µM) | 0.521 |
| O=C(NCC1CCCCN1)c1cc(OCC(F)(F)F)ccc1OCC(F)(F)F (centres undefined) [Flecainide] (42.1585 µM) | 0.509 |
| CC(=O)S[C@@H]1CC2=CC(=O)CC[C@]2(C)[C@H]2CC[C@@]3(C)[C@@H](CC[C@@]34CCC(=O)O4)[C@H]12 [Spironolactone] (48.0095 µM) | 0.531 |

| SMILES | fraction of cells in G1 phase |
| --- | --- |
| Clc1ccc2c(c1)CCc1cccnc1C2=C1CCNCC1 [Desloratadine] (64.3439 µM) | 0.5 |
| CCN1CCC[C@H]1CNC(=O)c1c(OC)ccc(Br)c1OC [Remoxipride] (53.8681 µM) | 0.525 |
| CO[C@H]1C[C@H](O[C@H]2[C@H](C)[C@@H](O[C@@H]3O[C@H](C)C[C@H](N(C)C)[C@H]3OC(C)=O)[C@@H](C)C[C@@]3(CO3)C(=O)[C@H](C)[C@@H](OC(C)=O)[C@@H](C)[C@@H](C)OC(=O)[C@@H]2C)O[C@@H](C)[C@@H]1OC(C)=O [Troleandomycin] (24.5704 µM) | 0.489 |
| CC(=O)O[C@H]1C(=O)[C@@]2(C)[C@H]([C@H](OC(=O)c3ccccc3)[C@]3(O)C[C@H](OC(=O)[C@H](O)[C@@H](NC(=O)c4ccccc4)c4ccccc4)C(C)=C1C3(C)C)[C@]1(OC(C)=O)CO[C@@H]1C[C@@H]2O [Taxol] (23.4212 µM) | 0.481 |
| CN1CCCN=C1/C=C/c1cccs1 [Pyrantel pamoate] (33.6309 µM) | 0.464 |
| Nc1nnc(-c2cccc(Cl)c2Cl)c(N)n1 [Lamotrigine] (78.0958 µM) | 0.493 |
| C[C@@H]1C[C@H]2[C@@H]3CCC4=CC(=O)C=C[C@]4(C)[C@@]3(F)[C@@H](O)C[C@]2(C)[C@@]1(O)C(=O)CO [Dexamethasone] (50.9591 µM) | 0.504 |
| CN(C)C(=O)C(CCN1CCC(O)(c2ccc(Cl)cc2)CC1)(c1ccccc1)c1ccccc1 [Loperamide] (38.9864 µM) | 0.512 |
| CC(C)Cn1cnc2c(N)nc3ccccc3c21 [Imiquimod] (83.2257 µM) | 0.484 |
| CC(CCc1ccc(O)cc1)NCCc1ccc(O)c(O)c1 (centres undefined) [Dobutamine HCl] (66.3594 µM) | 0.528 |
| Cc1ccc(N(CC2=NCCN2)c2cccc(O)c2)cc1 [PhentolamineHCl] (62.9327 µM) | 0.505 |
| CN1CCCCC1CCN1c2ccccc2Sc2ccc([S+](C)[O-])cc21 (centres undefined) [Mesoridazine besylate] (51.7354 µM) | 0.476 |
| Cc1ccc(C(=O)c2ccc(CC(=O)O)n2C)cc1 [Tolmetin Na] (77.7328 µM) | 0.482 |
| CCCCn1c(=O)c2c(ncn2CC(C)=O)n(CCCC)c1=O [Denbufylline] (62.423 µM) | 0.517 |
| CC(C)(C#N)c1cc(Cn2cncn2)cc(C(C)(C)C#N)c1 [Anastrozole] (68.1723 µM) | 0.518 |
| CCN(Cc1ccncc1)C(=O)C(CO)c1ccccc1 (centres undefined) [Tropicamide] (70.3331 µM) | 0.521 |
| O=c1[nH]cnc2c1ncn2[C@H]1CC[C@@H](CO)O1 [Didanosine] (84.6625 µM) | 0.514 |
| Cc1ncc([N+](=O)[O-])n1CC(C)O (centres undefined) [Secnidazole] (108.001 µM) | 0.48 |
| CN[C@@H]1[C@H](O)[C@H](NC)[C@H]2O[C@@]3(O)C(=O)C[C@@H](C)O[C@H]3O[C@@H]2[C@H]1O [Spectinomycin] (60.1763 µM) | 0.485 |

— the supplement of paper PMC3342239
